# HEK293 tox – HEK 293 cell cytotoxicity; HEK 293 viability, ATP luminescence (CellTiter-Glo), 48-72 h; Potency, µM (top dose mostly 115 µM), without a hit: at the highest dose activity change, negative = cytotoxicity, usual class: inhibitors; 6.6% of 94,000 active; further: potency means the concentration at half of the fitted maximal effect; nearly all actives have a fitted effect of over 60% in size
#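 qHTS cytotoxicity; HEK 293, 250 cells/well; compound pinned; 48 or 72 hr, 37 degree Celsius, 5% CO2, 95% humidity; CellTiter-Glo, 10 min RT; luminescence (ATP).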
# SNCA expr inh – reduces expression of the alpha-synuclein gene; Potency, µM (series often up to 57.2 µM), for inactives: top-dose activity change, negative = inhibition, actives largely listed as inhibitors; HEK-293 SNCA-luciferase knock-in, luminescence, 24 h; 0.17% of 140,000 active;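 further: potency means the concentration at half of the fitted maximal effect; plate controls were DMSO cells for no effect and cell-free wells for full effect; nearly all actives have a fitted effect of over 45% in size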
# 3T3 cytotox – kills NIH 3T3 cells; NIH 3T3 viability, CellTiter-Glo ATP luminescence, 48-72 h; Potency, µM (doses to about 96.7 µM), inactives show at the top dose activity change, negative = cytotoxicity, actives largely listed as inhibitors; 4.3% of 94,000 active; AID 1345082; further: potency means the concentration at half of the fitted maximal effect; nearly all actives have a fitted effect of over 55% in size
#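 First NIH 3T3 cells are plated at 400 cells/well; next compound is pinned in; then plates incubate 48 or 72 hr at 37 °C; finally CellTiter-Glo is added and luminescence read after 10 min.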
# HEK293 viab – cell viability loss counter-screen; Potency, µM (series often up to 57.1 µM), without a hit: at the highest dose activity change, negative = cytotoxicity, most hits filed as cytotoxic; AID 1671193; HEK-293-SNCA-luc viability, GF-AFC fluorescence, 24 h; 0.12% of 150,000 active;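 further: potency means the concentration at half of the fitted maximal effect; 0% = DMSO-treated cells and -100% = medium-only wells without cells; nearly all actives have a fitted effect of over 30% in size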
#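 Cytotoxicity counterscreen: after 24 h compound treatment of genome-edited SNCA-luciferase HEK-293 cells, live-cell protease substrate GF-AFC read by fluorescence after 30 min; activity scaled between DMSO (0%) and medium-only (-100%), curves Hill-fitted.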
# IP6K1 inhibitor – IP6K1 kinase inhibition | activity change, % (series mostly up to about 58 µM) | AID 1645851 | IP6K1 kinase, ADP-Glo luminescence, 2 h; hits give low values | 0.81% of 140,000 active; in the data active means activity change below about -25%
# Target sequence (Q92551 whole entry, looked up): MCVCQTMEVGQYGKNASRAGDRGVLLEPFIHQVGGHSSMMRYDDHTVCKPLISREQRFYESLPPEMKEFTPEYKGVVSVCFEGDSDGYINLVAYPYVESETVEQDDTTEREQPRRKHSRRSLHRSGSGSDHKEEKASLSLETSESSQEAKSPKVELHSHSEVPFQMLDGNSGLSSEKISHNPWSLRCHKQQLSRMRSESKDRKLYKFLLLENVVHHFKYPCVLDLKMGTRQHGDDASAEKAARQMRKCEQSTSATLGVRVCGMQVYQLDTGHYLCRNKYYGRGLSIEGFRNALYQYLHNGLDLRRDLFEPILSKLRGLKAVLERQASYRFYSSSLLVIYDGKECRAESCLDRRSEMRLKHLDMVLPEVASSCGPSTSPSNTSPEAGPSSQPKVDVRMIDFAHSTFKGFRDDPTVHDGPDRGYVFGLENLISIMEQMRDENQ
#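 ADP-Glo luminescence measures ADP made by human IP6K1 during a 2 h RT reaction with ATP/IP6 (mix at 1.3 mM/130 uM); top library doses 57.5 and 19.1 uM final.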
# Luciferase inh – Photinus pyralis luciferase inhibition; P08659; purified P. pyralis luciferase, luminescence, biochemical; Potency, µM (highest dose often 115 µM), usual class: inhibitors; 2.5% of 76,000 active; AID 1347043; further: potency means the concentration at half of the fitted maximal effect; nearly all actives have a fitted effect of over 65% in size
#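 Luminescence read by CCD imager after adding enzyme (10nM final) to wells holding compound, titrated in qHTS. Substrates 10uM each D-luciferin and ATP; buffer 50mM Tris acetate pH 7.5, 10mM Mg acetate, Tween-20, BSA.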
# An asterisk follows results filed as active; i = inactive; ? = inconclusive; . = no result given; [ ] = another dose, or the depositor's remark. The list is not random: actives were taken first. Their share in the collection is about 7.3%. Unless noted, the call rests on the fitted dose curve; in most records, active means well fitted curve in the direction sought with a large enough effect; inconclusive means small, poorly fitted or top-dose-only effect, or another doubt; inactive means no such curve, though single readings can be large; an effect the other way counts as inactive or inconclusive. Unless noted, on the % scale 0 is the no-effect control and ±100 the full control effect.
SMILES,HEK293 tox,SNCA expr inh,3T3 cytotox,HEK293 viab,IP6K1 inhibitor,Luciferase inh
CN(CCc1ccccc1)[C@@H]1[C@H](O)[C@H](CO)O[C@@H]1CNS(=O)(=O)c1cccs1,-8%,?,-1%,-2%,11,i
c1ccc(COc2ccc(CN3CCN(C4CCNC4)CC3)cc2)cc1 (centres undefined),?,51%,45µM*,-3%,-12,?
COCCC(=O)N1CC[C@H](c2nc3ccccc3o2)C1,-6%[230 µM],67%[87.6 µM],-4%[230 µM],0%[87.6 µM],21,i
Cc1ccc(-c2ccccc2CN)cc1Cl,35µM*,19%[87.6 µM],35µM*,-15%[87.6 µM],-11,.
O=C(Nc1cccc(F)c1)N1CCOc2ccc(CN3CCc4ccccc4C3)cc2C1,?,-7%,?,-3%,-15,i
CCOc1ccc(C(=O)N2CCCN(c3cc(-c4ccc(F)cc4)[nH]n3)CC2)cc1,32µM*,?,?,-18%,13,i
COc1cccc(C(=O)NC2CCN(c3nccc(Nc4ccccc4OC)n3)CC2)c1,40µM*,-13%,?,-6%,0,.
O=C(CC1C(=O)OCCN1Cc1ccccc1)Nc1cccc(C(F)(F)F)c1 (centres undefined),.,?,.,-28%,3,.
CNC(=O)[C@@H]1CN(Cc2ccc(F)cc2F)C[C@H]1CO,-8%,-13%,-5%,?,12,i
COc1ccc(NC(=O)N[C@H]2C[C@@H](C(=O)N[C@H](Cc3c[nH]c4ccccc34)C(N)=O)N(C(=O)c3cccn3C)C2)cc1,2%,9%,3%,4%,-8,i
O=C(NCC1CCCN(C(=O)c2ccsc2)C1)c1ccc(-c2ccccc2)cc1 (centres undefined),45µM*,12%,?,2%,8,?
O=C(c1cc(F)ccc1Cl)N1CCC2(CC1)CC(O)CCO2 (centres undefined),-10%,1%,-5%,-2%,18,i
Cc1cccc(OCC(=O)N2CCCC(c3noc(COc4ccccc4F)n3)C2)c1 (centres undefined),?,-20%,?,-20%,0,?
Cc1nn2c(c1-c1cccnc1N1CCOCC1)N(CCC(C)C)CCC2,40µM*,?,?,?,9,i
CO[C@@]1(C)C[C@@H](O)C12CCN(C(=O)CN1CCc3ccccc3C1)CC2,1%,4%,-8%,5%,-8,i
CC(C)CN1CCCC(c2nc3ccc(F)cc3c(=O)[nH]2)C1 (centres undefined),25µM*,?,32µM*,-24%[87.6 µM],5,i
COc1cccc(CN2CCc3nc(N4CCOCC4)[nH]c(=O)c3CC2)c1OC,1%,-14%,-1%,2%,0,i
O=C1c2cnc(-c3ccc(O)c(F)c3)nc2OCCN1c1ccccc1,45µM*,-78%[87.6 µM],8.9µM*,-5%[87.6 µM],-22,?
N#Cc1cccc(C2CCN(c3cc(C4CC4)ncn3)CC2)c1,?,-1%,?,-15%,28,i
CN1CCOc2c(C(=O)NCc3cnn(C)c3)cc(-c3cccnc3)cc21,?,-15%[87.6 µM],35µM*,-12%[87.6 µM],-7,i
Cn1ncc2c(C(=O)Nc3cccc(C(F)(F)F)c3)cc(-c3ccccc3C(F)(F)F)nc21,22µM*,.,28µM*,.,1,.
Cn1ncc2c(C(=O)NCCCc3ccccc3)cc(-c3ccc(Cl)nc3)nc21,-6%,-12%,-21%,4%,16,.
O=C(Cc1ccc(C(F)(F)F)cc1)NC1CCN(Cc2ccc(-c3ccsc3)cc2)C1 (centres undefined),35µM*,?,?,-17%,7,.
COc1ccc(Nc2ccnc(N3CCN(C(=O)c4ccccc4Cl)CC3)n2)cc1,40µM*,-18%,?,-12%,8,.
CCOC(=O)[C@@H]1CN(C(=O)Cc2ccc(F)cc2)[C@H]2c3ccccc3O[C@@H]12,?,.,?,.,17,.
SMILES,HEK293 tox,SNCA expr inh,3T3 cytotox,HEK293 viab,IP6K1 inhibitor,Luciferase inh
CN1CC2(CCCN(CC3CC3)C2)c2cc(C(=O)Nc3ccn(C)n3)ccc21 (centres undefined),?,-8%[87.6 µM],-13%[138 µM],1%[87.6 µM],39,i
O=C(NCC1CCCN(C(=O)c2ccc3[nH]ccc3c2)C1)c1ccc(-c2ccccc2)cc1 (centres undefined),18µM*,-26%,?,-21%,9,?
O=C(CCc1ccccc1)Nc1cccc(-c2nnc3n2CCCC3)c1,?,-1%,-5%,-5%,13,i
Cc1cc(C)cc(NC(=O)Cn2c(N3CCC(C)CC3)nc(C)cc2=O)c1,?,-11%,?,-14%,4,i
Cn1cccc1CN1CCC2(CC1)COc1ccccc1C(=O)N2,?,-7%[87.6 µM],-16%[138 µM],5%[87.6 µM],25,i
CN(C)CCNC(=O)c1nc2nc(-c3ccccc3)c(-c3ccccc3F)cc2n1C,50µM*,-12%[87.6 µM],35µM*,-22%[87.6 µM],8,i
O=C1NC(C(=O)NCCc2ccccc2)Cn2cccc21 (centres undefined),-5%,-21%,-17%,3%,5,i
CCN1c2cc(C(=O)Nc3ccc(Cl)cc3)ccc2C(=O)N2CCCCCC21 (centres undefined),45µM*,?,?,-6%[12.5 µM],-6,i
CCC(C)NC(=O)c1cc(-c2ccc(F)cc2)nc2c1cnn2C (centres undefined),?,.,?,.,2,.
O=C(NCCCO)c1ccc2c(c1)C1(CCN(CC3CC3)C1)CN2Cc1ccccc1 (centres undefined),?,-3%[87.6 µM],-21%[138 µM],4%[87.6 µM],-6,i
COc1ccc(C(=O)N2C[C@@H](F)[C@@H](OCc3nc4ccc(F)cc4[nH]3)C2)cc1,?,88%[87.6 µM],-21%[138 µM],1%[87.6 µM],0,40µM*
O=C1CCC2(CCCO2)CCN1Cc1ccccc1 (centres undefined),-22%,?,-8%,-4%,-9,i
COc1ccccc1-c1cc(C(=O)NC(C)C)c2cnn(C)c2n1,-5%[172 µM],29%[87.6 µM],-2%[138 µM],10%[87.6 µM],-8,i
O=C(NCC1CC1)C1CCN(C(=O)c2ccc(-c3cncnc3)cc2)CC1,-15%,-3%,-28%,-29%,3,.
O=C(c1ccc(C(F)(F)F)cc1)N1CCC(C(=O)N2CCC(c3ccccc3)CC2)CC1,45µM*,-25%,?,-18%,16,.
CN(CCc1noc(C2CN(Cc3ccncc3F)C2)n1)C(=O)C1CC1,-26%,-16%,-20%,8%,4,.
